Bioassay records (PubChem)
The sample as a whole holds a higher share of hits than the screen did.
Dicer inh: blocks human Dicer maturation of pre-miR-21. AID 1347074. Q9UPY3. z-score at 25 µM. cat-ELCCA pre-miR-21 Dicer processing, chemiluminescence; active compounds read high. hit rate 6% among 47,000; in the data active = z-score above about 3, passing the limit was not always enough;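 note: plate controls were vehicle for no effect and no enzyme for full effect; higher signal means more uncleaved substrate so more Dicer inhibition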
Target sequence (Q9UPY3 whole entry, looked up): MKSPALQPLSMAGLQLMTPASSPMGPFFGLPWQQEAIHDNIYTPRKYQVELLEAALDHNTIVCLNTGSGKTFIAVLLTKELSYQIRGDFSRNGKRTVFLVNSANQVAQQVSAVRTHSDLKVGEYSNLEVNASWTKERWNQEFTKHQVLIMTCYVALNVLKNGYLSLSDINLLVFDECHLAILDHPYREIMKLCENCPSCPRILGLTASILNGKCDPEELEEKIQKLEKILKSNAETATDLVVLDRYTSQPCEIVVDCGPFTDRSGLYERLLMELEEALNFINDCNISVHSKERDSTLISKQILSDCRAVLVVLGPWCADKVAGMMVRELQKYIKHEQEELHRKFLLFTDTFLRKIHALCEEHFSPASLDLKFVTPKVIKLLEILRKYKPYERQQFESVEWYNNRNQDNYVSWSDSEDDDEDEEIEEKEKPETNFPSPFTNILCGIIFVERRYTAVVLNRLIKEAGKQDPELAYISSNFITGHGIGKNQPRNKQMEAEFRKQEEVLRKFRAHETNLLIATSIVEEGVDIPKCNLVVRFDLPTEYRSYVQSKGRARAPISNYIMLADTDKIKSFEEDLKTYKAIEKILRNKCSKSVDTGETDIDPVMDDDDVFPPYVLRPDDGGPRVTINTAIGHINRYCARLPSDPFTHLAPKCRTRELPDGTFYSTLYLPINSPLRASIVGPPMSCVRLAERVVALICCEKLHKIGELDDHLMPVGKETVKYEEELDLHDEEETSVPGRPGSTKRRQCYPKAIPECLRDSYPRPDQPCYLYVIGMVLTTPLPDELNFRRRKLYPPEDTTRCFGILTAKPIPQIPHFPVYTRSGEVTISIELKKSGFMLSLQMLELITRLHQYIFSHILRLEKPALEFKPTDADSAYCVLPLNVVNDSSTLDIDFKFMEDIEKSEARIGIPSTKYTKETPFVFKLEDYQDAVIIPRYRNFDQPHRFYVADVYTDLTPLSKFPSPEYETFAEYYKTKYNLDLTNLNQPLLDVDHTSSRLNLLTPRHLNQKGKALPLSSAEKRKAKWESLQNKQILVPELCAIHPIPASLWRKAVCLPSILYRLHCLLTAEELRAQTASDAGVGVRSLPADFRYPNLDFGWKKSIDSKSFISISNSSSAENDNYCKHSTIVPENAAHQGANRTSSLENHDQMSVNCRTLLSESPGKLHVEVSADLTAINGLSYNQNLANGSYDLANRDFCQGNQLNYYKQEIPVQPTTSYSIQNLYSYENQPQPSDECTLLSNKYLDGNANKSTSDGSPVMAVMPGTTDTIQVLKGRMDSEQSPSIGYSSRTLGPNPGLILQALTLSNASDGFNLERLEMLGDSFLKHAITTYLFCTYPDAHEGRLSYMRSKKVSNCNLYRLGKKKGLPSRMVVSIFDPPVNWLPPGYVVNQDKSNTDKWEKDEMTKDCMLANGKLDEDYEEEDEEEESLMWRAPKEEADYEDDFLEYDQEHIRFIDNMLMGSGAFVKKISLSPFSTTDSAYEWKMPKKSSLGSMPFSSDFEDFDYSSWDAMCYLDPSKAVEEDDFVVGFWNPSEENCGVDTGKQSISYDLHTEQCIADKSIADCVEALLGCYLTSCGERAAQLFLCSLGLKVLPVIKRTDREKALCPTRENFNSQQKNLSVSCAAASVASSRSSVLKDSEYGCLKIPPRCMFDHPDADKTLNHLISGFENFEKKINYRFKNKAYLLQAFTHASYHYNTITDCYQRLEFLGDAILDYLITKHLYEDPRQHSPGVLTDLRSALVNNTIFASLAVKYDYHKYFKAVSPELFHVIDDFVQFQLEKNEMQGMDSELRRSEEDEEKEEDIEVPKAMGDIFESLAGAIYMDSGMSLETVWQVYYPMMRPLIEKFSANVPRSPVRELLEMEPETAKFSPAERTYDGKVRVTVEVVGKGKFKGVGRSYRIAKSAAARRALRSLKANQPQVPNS
An asterisk follows results filed as active.

SMILES	Dicer inh
COc1ccccc1Nc1nc(-c2c(C)nc3ccccn23)cs1	0.77
COCCn1c(-c2ccccc2)nc(=S)c2c1CC(C)(C)OC2	-0.39
CC(CC(=O)O)CC(=O)Nc1nncs1 (stereo not drawn)	-2.2
O=C(CCc1ccccc1)NNc1ccccc1C(F)(F)F	-1.6
COc1ccc(/C(O)=C2/C(=O)C(=O)N(CCCN(C)C)C23C(=O)N(C)c2ccccc23)cc1 (stereo not drawn)	3.7*
C=CC[n+]1ccccc1/C=C1\Sc2ccccc2N1CC	-0.97
COCCOC(=O)C1=C(C)NC2=C(C(=O)CC(c3cccs3)C2)C1c1ccc(F)cc1 (stereo not drawn)	0.04
N#CCOc1cc(Sc2ccccc2)ccc1[N+](=O)[O-]	-0.06
CCCCCCSc1s[nH]c(=O)c1C#N	-1.1
COc1ccc(Oc2ccc([N+](=O)[O-])cc2C(=O)NNC(=O)c2ccc(Cl)cc2Cl)cc1	4.8*
CC(C)(C)c1ccc(NC(=O)NNc2ncccc2C#N)cc1	2.7
COc1ncnc2c1sc1ncccc12	1.3
Oc1ccc2ncccc2c1C(Nc1ccccn1)c1cccs1 (stereo not drawn)	0.84
CC(C)(COC(=O)c1cc2ccccc2oc1=O)Nc1ccc(C(F)(F)F)cc1[N+](=O)[O-]	-1.5
CCCc1nnc2n1C(C)(C)Cc1ccccc1-2	1.1
CC(=O)N1CCSC1C(=O)NN(C(=O)c1cc2ccccc2s1)C(=O)c1cc2ccccc2s1 (stereo not drawn)	0.2
Cc1nc(N2CCN(c3ccccc3F)CC2)nc2c1C(=O)CCC2	-0.32
Cc1ccc(C)c(C(Nc2ccccn2)c2ccc3cccnc3c2O)c1 (stereo not drawn)	9
O=C(c1cccnc1)N(c1ccc2oc(=O)sc2c1)S(=O)(=O)c1ccc(F)cc1	11*
CCCC1C2C(=O)N(c3ccccc3)C(=O)C2ON1c1ccc(Cl)c(Cl)c1 (stereo not drawn)	7.2*
CN(C)/C=C1/SC(=O)N(c2ccc(OC(F)(F)F)cc2)C1=O	-1.6
CCCCOc1ccc(-c2nnc(N)s2)cc1	2.7
C=CCOc1ccc(C2C(C#N)=C(N)Oc3cc(O)ccc32)cc1Cl (stereo not drawn)	13
Cc1ccc2c(c1)C(=NCCCN=C1C(=O)Nc3ccc(C)cc31)C(=O)N2	0.88
CCOC(=O)c1ccc(N2C(=O)CSC2c2ccccc2)cc1 (stereo not drawn)	-0.92
SMILES	Dicer inh
CCOC(=O)CSc1nnnn1-c1ccccc1	3.7*
Oc1ccccc1/C=N/C(/N=C/c1ccccc1O)c1ccccc1O	0.33
O=C(Nc1cccc(C(F)(F)F)c1)c1c(F)cccc1F	-0.79
Cc1nn(C)c(=O)c2noc(/C=C/c3ccsc3)c12	-1.6
Cn1c(SCC(O)c2ccc(F)cc2)nnc1-c1ccc2ccccc2c1 (stereo not drawn)	-0.89
FC(F)(F)c1cc(-c2ccco2)nc2c(-c3ccccc3)cnn12	-1.7
CCOC(=O)c1c(N)n(-c2ccc3ccccc3c2)c2nc3ccccc3nc12	-2
O=S(=O)(c1ccc(NC(=S)N/N=C/c2ccccn2)cc1)N1CCCCC1	4.2*
COc1ccc(Cc2nnc(Nc3ccc(Cl)cc3Cl)o2)cc1OC	3.9*
O=C(O)C1CC(=O)N(Cc2ccc(F)cc2)C1 (stereo not drawn)	0.24
C1CN(c2nsnc2OCCOc2nsnc2N2CCOCC2)CCO1	-0.25
O=C(O)CCSc1n[nH]c2nc3ccccc3n12	-1.2
CSc1nnc(-c2csc(S(=O)(=O)Nc3cccc(C(F)(F)F)c3)c2)n1C	2.3
COc1ccccc1C1CC(=O)C2=C(C1)NC(C)=C(C(=O)OC1CCCC1)C2c1ccsc1 (stereo not drawn)	-0.04
O=C(Nc1ccc(Br)cn1)c1cc2n(n1)C(C(F)(F)F)CC(c1ccccc1)N2 (stereo not drawn)	2.6
O=C(CC1(O)C(=O)N(Cc2ccc(Cl)cc2)c2ccccc21)c1cccs1 (stereo not drawn)	0.52
CC1(C)CC(=O)C2=C(C1)Nc1ccccc1NC2c1ccc(O)c(O)c1 (stereo not drawn)	4.7
O=C(/C=C/c1ccccc1)OCC1CCCN2CCCCC12 (stereo not drawn)	1.8
CC(C)c1ccc(NCN2C(=O)c3ccccc3C2=O)cc1	2.8
CCSc1sc(C(=O)OC)c(-c2cccs2)c1C#N	0.97
Cc1c(CN2CCC(C(=O)c3ccc(F)cc3)CC2)sc2ccccc12	9.1
CCSc1nnc2nc3c4ccccc4c4ccccc4c3nn12	1.3
CC(C)(C)NS(=O)(=O)c1ccc(Cl)c(Cl)c1	1.9
CCCc1nccn1S(=O)(=O)c1cc(F)ccc1OC	-0.53
O=S(=O)(c1ccc(-c2cc(C(F)(F)F)on2)s1)N(Cc1ccccn1)Cc1ccccn1	0.08
SMILES	Dicer inh
COc1cccc2c1NC(c1cccc(Br)c1)C1CC=CC21 (stereo not drawn)	2
COc1ccccc1C1CCN(C(=O)CSc2nnc(NC(=O)c3ccccc3)s2)CC1	0.94
NNC(=O)c1oc2nc(-c3ccc(Cl)cc3)cc(-c3ccccc3)c2c1N	-2.9
O=c1nc(Nc2ccc(OC(F)(F)F)cc2)c2ccccc2o1	0.39
CC(C(=O)NNC(=O)C1CC1)n1nnc(-c2cc(C(F)(F)F)cc(C(F)(F)F)c2)n1 (stereo not drawn)	-5.9
COc1ccc(C2Nc3ccccc3NC3=C2C(=O)CC(c2cccs2)C3)cc1Br (stereo not drawn)	-0.98
CC1(C)Cc2nc3sc4c(NCC5CCCO5)ncnc4c3cc2CO1 (stereo not drawn)	5.7*
COC(=O)c1ccc(C2C3=C(CCCC3=O)NC3=C2C(=O)c2ccccc23)cc1 (stereo not drawn)	-0.7
COc1ccc(-c2noc(COc3ccc(Br)cc3)n2)cc1	4.1*
c1ccc(CNc2nc3ccccc3n2CCN2CCCCC2)nc1	3.5*
CCCCSc1nnc2c(n1)OC(C)=Nc1ccccc1-2	3.2*
CCOC(=O)CNC(=O)c1ccccc1	2.8
CCOC(=O)c1cc([N+](=O)[O-])ccc1Oc1cncc(Cl)c1	-1.1
COc1cc(C(F)(F)F)nc2ccc(Br)cc12	-5.1
COC(=O)[C@H]1OC(O)[C@H](O)[C@@H](O)[C@H]1O (stereo partly drawn)	5.8*
CCCOC(=O)COc1ccc2c(=O)c(Oc3cc(C)cc(C)c3)coc2c1	1.9
CN(C)/C=C/C(=O)c1ccc(C#N)cc1	0.35
COc1ccccc1NC(=S)Nc1ccccn1	8.9
Cc1cc2n(n1)C(c1ccc(Cl)cc1)Nc1c(C)cccc1-2 (stereo not drawn)	3.8*
Cc1ccc(NC(=S)NC(C)(C)C)cc1F	3*
Cc1cccc(C(=O)c2ccccc2C(=O)O)c1	-1.2
N=C1C(c2nc3ccccc3s2)=C(O)CN1Cc1ccccc1	0.75
CCCN1C(=O)C2(/C(=C(/O)c3ccccc3)C(=O)C(=O)N2CCN2CCOCC2)c2ccccc21 (stereo not drawn)	4.7*
Cc1cccc(OCC(O)Cn2c(C)nc3ccccc32)c1 (stereo not drawn)	-1.1
COc1ccc(-c2nn3c(-c4ccccc4)nnc3s2)cc1	-0.84
SMILES	Dicer inh
COc1ccc(C(=O)c2oc3ccc(Cl)cc3c2N)cc1	0.05
Nc1nc2c(c(=O)[nH]1)C(c1ccccc1Br)CC(=O)N2 (stereo not drawn)	1.3
Cc1nn(C2c3ccccc3Oc3ccccc32)c(=S)s1	-0.15
CCOC(=O)C(NC(=O)Nc1ccccc1)(Nc1cccc(C)c1)C(F)(F)F (stereo not drawn)	-1.3
O=C1c2ccccc2-c2nc3cc(C(F)(F)F)ccc3nc21	-1.7
COc1cc(C2Oc3c(OC)cccc3C3CC(c4ccccc4O)=NN32)ccc1O (stereo not drawn)	2.6
O=C(Cn1ccc(C(F)(F)F)n1)c1ccc(Cl)cc1	1.5
CCCCCCSc1nnc(/N=C/NO)s1	2.9
Cc1c(C)c(NC(=O)/C=C/C(=O)O)c(C)c(C)c1NC(=O)/C=C/C(=O)O	3.5*
COc1ccc(-c2cc(OC(=O)c3cccc(Br)c3)c3c(C)oc(C)c3c(=O)c2)cc1	2.7
Cc1cccc(NC(=O)C(F)(F)F)c1C(=O)O	-0.22
Cc1cccc(Cn2c(=O)oc3ccc(C)cc32)c1	-0.24
O=C(CSc1nc2ccccc2[nH]1)N1CCc2ccccc21	3.1*
